# The list is not random: actives were taken first. Their share in the collection is about 6.5%.
# VACV mCherry inh – inhibitors of vaccinia virus infection (mCherry reporter signal). Vaccinia virus mCherry reporter infection, fluorescence. Potency, µM (titrated, usually from 36.5 µM), inactives show at the top dose activity change, negative = inhibition, most hits filed as inhibitors. 0.63% of 310,000 active. AID 720579; calls by dose curve; tested in A549 cells; also: potency is read from the fitted curve at half-maximal effect; nearly all actives have a fitted effect of over 35% in size
# MARV entry inh – Marburg virus entry inhibition. Marburg virus pseudotyped entry inhibition, cell reporter. Potency, µM (titrated, usually from 37.8 µM), for the others: at the top dose activity change, negative = inhibition, most hits filed as inhibitors. 1.8% of 300,000 active. AID 540276; calls by dose curve; tested in HEK293 cells; also: potency is read from the fitted curve at half-maximal effect
# VACV Venus inh – inhibitors of vaccinia virus (Venus reporter); Vaccinia virus Venus reporter expression, fluorescence; Potency, µM (top dose mostly 36.5 µM), inactives show top-dose activity change, negative = inhibition, hits mostly inhibitors; 0.46% of 330,000 active; calls by dose curve; tested in A549 cells; also: potency is read from the fitted curve at half-maximal effect; nearly all actives have a fitted effect of over 30% in size
# FMDV antiviral – foot and mouth disease virus antiviral activity. FMDV antiviral cell-based qHTS. Potency, µM (titrated, usually from 57.9 µM), inactives show top-dose activity change, negative = inhibition, actives largely listed as inhibitors. 1.2% of 410,000 active; calls by dose curve; tested in HEK293T cells; also: read-out not given here; potency is read from the fitted curve at half-maximal effect; nearly all actives have a fitted effect of over 45% in size
# Lassa entry inh – inhibitors of Lassa virus binding or cell entry | Lassa virus pseudotype entry inhibition, cell reporter | Potency, µM (doses to about 37.9 µM), inactives show at the highest dose activity change, negative = inhibition, most hits filed as inhibitors | 1.2% of 300,000 active | AID 540256; calls by dose curve; tested in HEK293 cells; also: potency is read from the fitted curve at half-maximal effect; nearly all actives have a fitted effect of over 50% in size
# HCMV antiviral – inhibitors of human cytomegalovirus. HFF cells, HCMV-luciferase reporter, 72 h; stronger effect = lower value. activity change, negative = inhibition, % at 57.5 µM. 4.5% of 410,000 active. AID 1259415; in the data active = activity change below about -60%; inconclusive = no clear call, values can overlap the other calls; inactive = above about -39%
#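 Two compound doses tested in HFFs infected with HCMV-luciferase, MOI 1 PFU/cell, 72 h at 37C. Lysate luminescence read with OneGlo; data normalized against buffer-only and 10uM Salinomycin inhibitor controls.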
# The depositor's hits bear a star; i = inactive; ? = inconclusive; / = not tested or not shown; [ ] = another dose, or the depositor's remark. % is scaled to controls: 0 for no effect and ±100 for the full control effect.
SMILES,VACV mCherry inh,MARV entry inh,VACV Venus inh,FMDV antiviral,Lassa entry inh,HCMV antiviral
O=C(NCCCN1CCN(Cc2ccccc2)CC1)C1CCN(c2nnc(-n3cccc3)s2)CC1,/,?,-25%,?,-22%,?
CCOc1ccccc1CNC(=O)c1cnc2sc(N(CC)CC)nn2c1=O,i,/,-21%,-24%,-27%[46.1 µM],-19
O=C(Nc1ccc(Br)cc1Cl)c1cnn2c1NC(=C1CC1)C=C2C(F)F,-10%,/,-8%,/,/,/
COc1ccc(S(=O)(=O)NCc2ccncc2)cc1NC(=O)c1ccccc1C,-13%,-27%[46.1 µM],-2%,13%,-24%,-26
CC1CCC(C(C)C)C(OC(=O)Cn2c(COc3ccccc3)[n+](C)c3ccccc32)C1 (configuration not stated),?,?,?,28µM*,?,-100*
C=CCn1c(SCC(=O)c2cccs2)nnc1-c1cccc(OC)c1,-18%,11%,-9%,/,8%,20
COC(=O)N/N=C/c1cccs1,/,/,/,3%,/,-26
COc1ccc(OCC(=O)Nc2ccc3c(c2)nc(CCN2CCCCC2)n3C)cc1,/,/,/,4%,/,?
COc1ccc(Nc2nc(NCCO)nc(N3CCCC3)n2)cc1,/,/,/,-20%,/,?
COc1cc(/C=N\Nc2ccc([N+](=O)[O-])cc2)ccc1OCC(=O)Nc1ccc(C)c(C)c1,/,-10%,-8%,-26%,-24%,-72*
O=C(NC(Nc1nc2ccc([N+](=O)[O-])cc2s1)(C(F)(F)F)C(F)(F)F)c1ccccc1Cl,/,?,/,2.5µM*,1.6µM*,?
COc1cc(C2c3cc4c(cc3OC(N3CCCC3)C2C)OCO4)cc(OC)c1O (configuration not stated),i,-20%,-29%,2%,-21%[46.1 µM],13
CCOC(=O)Cc1csc(NC(=O)COc2ccc(N(C)S(=O)(=O)c3ccc(C)cc3)cc2)n1,-15%,?,-6%,18µM*,-21%,17
CCCN(CCC)CCCNC(=O)c1cn(C)c2ccc(S(=O)(=O)N(C)C3CCCCC3)cc2c1=O,i,9%[46.1 µM],-5%,-1%,?,?
O=C(COc1ccc2ccc(=O)oc2c1)NC1CCCC1,/,/,/,-15%,/,-62*
CCOc1ccc(-c2nnc(SCC(=O)Nc3ccc4c(c3)c3ccccc3n4CC)n2N)cc1,/,12µM*,/,-23%,?,-61*
CCOC(=O)[C@]12CCC=C1N(Cc1ccccc1)C(=O)[C@H](CC(=O)NCc1cccc(C(F)(F)F)c1)C2,6%,/,-20%,-12%,/,-97*
COc1ccc(-n2nc3c(N4CCCC(C(=O)NCc5ccccc5C)C4)nnc(C)c3c2C)cc1 (configuration not stated),?,/,?,-26%,6.3µM*,-99*
CC(C)CN(CC(C)C)c1nnc(NC(=O)Nc2cccc(C(F)(F)F)c2)s1,-27%,-3%[46.1 µM],-27%,?,-8%[46.1 µM],-38
COc1ccc2cc(-c3ccccc3)c(=O)oc2c1,i,?,-25%,-20%,4.5µM*,0
Cc1[nH]c2ccc(C(=O)OC(C)C(=O)N(C)c3ccccc3)cc2c1C (configuration not stated),?,14%,?,-34%,5µM*,/
c1ccc(C(NCc2cccnc2)(c2ccccc2)c2ccccc2)cc1,/,0%,/,?,8.2µM*,/
CCN(Cc1ccccc1)C(=O)Cn1c(=O)n(-c2cccc(C)c2)c(=O)c2c1c1cc(C)ccc1n2C,-7%,/,-2%,-9%,14%[46.1 µM],-18
Cc1cc(C)c(C(=O)NC2CCCc3c2cnn3-c2cccc(C)c2C)o1 (configuration not stated),-28%,?,6%,-17%,?,-74*
COc1cc(=O)n2c(c1C(=O)NCc1cccc(F)c1)CCN(Cc1cccnc1)CC2,i,/,-3%,-3%,/,/
SMILES,VACV mCherry inh,MARV entry inh,VACV Venus inh,FMDV antiviral,Lassa entry inh,HCMV antiviral
COc1ccc2c(c1)[nH]c1c(N3CCN(Cc4ccc5c(c4)OCO5)CC3)ncnc12,?,?,?,6.3µM*,?,-39
COc1ccc(C2(C(=O)NCC3Cc4cccc(-c5cccnc5)c4O3)CCCC2)cc1 (configuration not stated),-19%,/,-12%,-14%,/,/
COCOCCn1cc(CN2CCS(=O)(=O)N(Cc3ccc(-c4ccc(Cl)c(Cl)c4)cc3)C(C)C2=O)nn1 (configuration not stated),?,/,13µM*,?,-7%[46.1 µM],?
CC(C)c1ccc(OCC(=O)NNC(=S)NC(=O)C2CC2)cc1,-17%,?,?,0%,?,-98*
CC1(Cc2ccc(C(F)(F)F)o2)C(=O)Nc2cc(-c3ccc(F)cc3F)ccc21 (configuration not stated),i,/,-2%,?,/,-100*
O=C(COCc1cc(-c2ccc3c(c2)OCO3)on1)NCc1ccc(F)cc1,-15%,/,-5%,-16%,-1%[46.1 µM],15
Cc1cc(C)nc(NN=C(c2ccccc2)c2ccccc2)n1,-1%,10µM*,-10%,-14%,?,?
COc1ccc([C@]23Cc4ccccc4[C@H](O2)C2=C(O3)C(=O)c3ccccc3C2=O)cc1,/,11%[14.2 µM],/,/,/,/
CCC[C@H]1[C@@H](NC(=O)Nc2cccc(C#N)c2)CC[C@@]23CCCN2C(=O)CCC[C@@H]13,/,/,/,/,/,-17
Cc1cccc(C(=O)CC(=O)c2cc(Cl)ccc2O)c1,/,-82%,/,8%,?,/
CCCCN(CC)c1nc(-c2ccncc2)nc2ccccc12,-28%,?,-26%,25µM*,0%,-95*
COc1ccc(C(=O)C2CCCN(Cc3cnc(N4CCOCC4)s3)C2)cc1F (configuration not stated),-4%,?,-3%,?,-26%,5
CCOC(=O)N1CCN(S(=O)(=O)c2ccc(C(=O)Nc3sc4c(c3C(=O)OC)CCN(C)C4)cc2)CC1,-5%,?,?,-12%,-10%[46.1 µM],-62*
Cc1ccc(C)c(S(=O)(=O)N2CCCOC2CNC(=O)C(=O)NCCC2=CCCCC2)c1 (configuration not stated),-8%,-18%,-19%,?,?,-67*
O=C(NCC1Cc2cc(-c3cnc4ccccc4c3)cc(F)c2O1)c1cnsn1 (configuration not stated),?,/,?,0%,/,/
COc1ccc(-c2nc(-c3ccccn3)no2)cc1,/,0.29µM*,/,7.9µM*,?,-94*
O=C(c1ccccc1Cc1ccccc1)N1CCN(S(=O)(=O)c2ccccc2Br)CC1,?,13µM*,-25%,?,-16%[46.1 µM],-72*
COc1ccc(C(=O)NCC(c2ccc3c(c2)OCO3)N2CCN(C)CC2)cc1OC (configuration not stated),-3%,/,4%,-10%,18%[46.1 µM],30
O=C1c2cccc3cccc(c23)C(=O)N1CCN1CCN(CC(O)COCc2ccc(Cl)cc2)CC1 (configuration not stated),11µM*,?,?,?,18µM*,-79*
COc1ccccc1N1CCN(C(=O)C2CCCN(c3ncnc4c3nc3n4CCCCC3)C2)CC1 (configuration not stated),-2%,?,-21%,?,?,7
COC(=O)C1=C(C)N(Cc2ccccc2)C(=NCc2ccc(OC)cc2)N[C@H]1c1ccccc1,-23%,/,?,0%,/,-37
COc1ccc(CN(C)C(=O)c2cccc(NC(=O)CC3SC(N4CCCCC4)=NC3=O)c2)c(OC)c1 (configuration not stated),?,10µM*,-22%,20µM*,7.1µM*,-77*

# Screening data from PubChem.
